Assay results as given in the supplement of paper PMC13380429.

Test system: Vero E6 infected with SARS-CoV-2
Assay: inhibition of SARS-CoV-2 cytopathic effect; higher = more antiviral protection, active = above 15
Conditions: 48 h

Measured: inhibition of SARS-CoV-2 cytopathic effect

COc1cc2c(NC3CCN(C(C)C)CC3)nc(C3CCCCC3)nc2cc1OCCCN1CCCC1
active: 10000 nM 59.6%
inactive: 1 nM 0.58% | 8.33 nM -2.43% | 100 nM -1.38% | 833.33 nM -2.98%

c1ccc(N2CCN(Cc3nc4ccccc4[nH]3)CC2)nc1
inactive: 1 nM 3.44% | 8.33 nM 2.21% | 100 nM -0.12% | 833.33 nM 0.36% | 10000 nM -0.76%

C[C@]12CC[C@H](O)C[C@H]1CC[C@@H]1[C@@H]2CC[C@]2(C)[C@@H](c3ccc(=O)oc3)C[C@H]3O[C@]132 [resibufogenin]
inactive: 1 nM -0.2% | 8.33 nM -2.33% | 100 nM -5.86% | 833.33 nM -20.4% | 10000 nM -20.4%

Cc1ccc(S(=O)(=O)OCC(=O)Nc2ccc(C(=O)O)c(O)c2)cc1 [STAT3-inhibitor-VI]
inactive: 1 nM -0.14% | 8.33 nM -0.23% | 100 nM 0.11% | 833.33 nM -1.76% | 10000 nM 1.39%

O=C(Nc1ccccc1-c1cn2c(CN3CCNCC3)csc2n1)c1cnc2ccccc2n1
inactive: 1 nM 0.17% | 8.33 nM 1.58% | 100 nM -0.07% | 833.33 nM -3.31% | 10000 nM -26.2%

CS(=O)(=O)Nc1ccc(-c2coc3cc(OCc4cccc(C(=O)O)c4)ccc3c2=O)cc1
inactive: 1 nM -0.72% | 8.33 nM 1.73% | 100 nM -1.1% | 833.33 nM -0.83% | 10000 nM -0.08%

C[C@H](c1ccc(F)cc1CCCC(=O)O)N(c1cc(F)ccc1F)S(=O)(=O)c1ccc(Cl)cc1
inactive: 1 nM -1.95% | 8.33 nM -1.39% | 100 nM -1.46% | 833.33 nM -3.65% | 10000 nM -5.49%

CCc1cccc(N(C)C(=N)Nc2cccc3ccccc23)c1 [aptiganel]
inactive: 1 nM 1.52% | 8.33 nM 1.91% | 100 nM 1.39% | 833.33 nM -2.33% | 10000 nM -4.82%

COc1cc2c(c(OC)c1OC)-c1ccc(OC)c(=O)cc1[C@@H](NC(C)=O)CC2 [colchicine]
inactive: 1 nM 2.74% | 8.33 nM 2.19% | 100 nM 0.8% | 833.33 nM -0.41% | 10000 nM 1.35%

C[C@@H]1CN(CCCn2c3ccccc3c3ccccc32)C[C@H](C)N1 [rimcazole]
inactive: 1 nM -0.92% | 8.33 nM -0.33% | 100 nM 0.18% | 833.33 nM -2.52%
active: 10000 nM 31.1%

C=CCN1CCc2cc(O)c(O)cc2[C@H](c2ccccc2)C1
inactive: 1 nM 1.44% | 8.33 nM 0.58% | 100 nM 0.35% | 833.33 nM 0.44% | 10000 nM -2.9%

NC1=NCC2c3ccccc3Cc3ccccc3N12 (stereo not given) [epinastine]
inactive: 1 nM -1.87% | 8.33 nM -1.14% | 100 nM 0.71% | 833.33 nM 7.29% | 10000 nM 1.93%

CCOC(=O)c1c(C)[nH]c2ccc3c(c12)CN1CCc2cc(OC)ccc2C1O3 (stereo not given)
active: 10000 nM 24.1%
inactive: 1 nM 3.34% | 8.33 nM 2.9% | 100 nM 2.29% | 833.33 nM 3.53%

O=C(O)CCCc1c[nH]c2ccccc12 [3-indolebutyric-acid]
inactive: 1 nM -1.83% | 8.33 nM -1.26% | 100 nM 0.03% | 833.33 nM -3.61% | 10000 nM -2.44%

COc1ccc(CN(C(=O)[C@@H](N)Cc2c(C)cc(C(N)=O)cc2C)[C@@H](C)c2ncc(-c3ccccc3)[nH]2)cc1C(=O)O [eluxadoline]
inactive: 1 nM 2.78% | 8.33 nM 1.84% | 100 nM 0.96% | 833.33 nM 1.03% | 10000 nM 1.03%

CCC(C(=O)O)c1ccc(CC(C)C)cc1 (stereo not given) [butibufen]
inactive: 1 nM -2.32% | 8.33 nM -1% | 100 nM 1.35% | 833.33 nM 2.34% | 10000 nM -0.15%

COc1ccc2[nH]c([S+]([O-])Cc3ncc(C)c(OC)c3C)nc2c1 (stereo not given) [omeprazole]
inactive: 1 nM 0.48% | 8.33 nM 2.24% | 100 nM 1.08% | 833.33 nM 3.07% | 10000 nM 1.79%

C[C@]1(c2nc3c(C(N)=O)cccc3[nH]2)CCCN1 [veliparib]
inactive: 1 nM 3.9% | 8.33 nM 7.83% | 100 nM 5.13% | 833.33 nM 4.23% | 10000 nM 8.58%

C[C@H](N)[C@H](O)c1ccc(O)c(O)c1 [levonordefrin]
inactive: 1 nM -3.75% | 8.33 nM 0.14% | 100 nM -1.88% | 833.33 nM 1.27% | 10000 nM -2.48%

NC[C@H]1O[C@H](O[C@H]2[C@H](O)[C@@H](O[C@H]3O[C@H](CO)[C@@H](O)[C@H](N)[C@H]3O)[C@H](N)C[C@@H]2N)[C@H](N)C[C@@H]1O [tobramycin]
inactive: 1 nM -1.08% | 8.33 nM 1.78% | 100 nM -0.88% | 833.33 nM 0.11% | 10000 nM 0.19%

CN1C(=O)CCS(=O)(=O)C1c1ccc(Cl)cc1 (stereo not given) [chlormezanone]
inactive: 1 nM -2.2% | 8.33 nM -0.15% | 100 nM 0.74% | 833.33 nM 0.68% | 10000 nM 1.19%

CCCCc1oc2ccc(NS(C)(=O)=O)cc2c1C(=O)c1ccc(OCCCN(CCCC)CCCC)cc1 [dronedarone]
inactive: 1 nM 3.27% | 8.33 nM 1.28% | 100 nM -0.45% | 833.33 nM 4.57%
active: 10000 nM 29.3%

CSc1ccc2c(c1)N(CCC1CCCCN1C)c1ccccc1S2 (stereo not given) [thioridazine]
inactive: 1 nM 1.41% | 8.33 nM 3.38% | 100 nM -2.55% | 833.33 nM 1.05%
active: 10000 nM 41.9%

CCN1CCN(Cc2ccc(Nc3ncc(F)c(-c4cc(F)c5nc(C)n(C(C)C)c5c4)n3)nc2)CC1 [abemaciclib]
inactive: 1 nM -2.71% | 8.33 nM -0.27% | 100 nM -1.26% | 833.33 nM 11.9% | 10000 nM 12.3%

Cc1cc(OCC(=O)O)cc(C)c1Cc1ccc(O)c(C(C)C)c1 [sobetirome]
inactive: 1 nM 1.8% | 8.33 nM -0.19% | 100 nM -3.41% | 833.33 nM -2.42% | 10000 nM -2.77%

NC(CO)C(=O)NNCc1ccc(O)c(O)c1O (stereo not given) [benserazide]
inactive: 1 nM -1.48% | 8.33 nM 3.19% | 100 nM 2.6% | 833.33 nM -3.13% | 10000 nM -4.67%

COC(=O)C1=CO[C@@H](O[C@@H]2O[C@H](CO)[C@@H](O)[C@H](O)[C@H]2O)[C@@H]2C(CO)=CC[C@H]12 [geniposide]
inactive: 1 nM -1.56% | 8.33 nM -1.45% | 100 nM -10.1% | 833.33 nM -17% | 10000 nM -18.6%

CCCCCCOc1ccccc1C(N)=O [exalamide]
inactive: 1 nM -5.16% | 8.33 nM -3.3% | 100 nM -2.73% | 833.33 nM -0.34% | 10000 nM -3.76%

c1ccc(CN2CCC3(CCc4ccccc43)CC2)cc1
inactive: 1 nM -1.07% | 8.33 nM -1.48% | 100 nM 0.06% | 833.33 nM 1.63% | 10000 nM 0.48%

CC(C)n1nccc1-c1ncccc1COc1cccc(O)c1C=O [voxelotor]
inactive: 1 nM -1.1% | 8.33 nM -1.17% | 100 nM -0.23% | 833.33 nM 0.27% | 10000 nM 6.93%

CN1CCc2cc3c(cc2[C@H]1[C@@H]1OC(=O)c2c1ccc1c2OCO1)OCO3 [bicuculline-(+)]
inactive: 1 nM 0.45% | 8.33 nM 1.6% | 100 nM 0.39% | 833.33 nM 0.32% | 10000 nM 0.5%

CN1CCCCC1CCN1c2ccccc2Sc2ccc([S+](C)[O-])cc21 (stereo not given) [mesoridazine]
inactive: 1 nM -0.86% | 8.33 nM -1.76% | 100 nM -0.98% | 833.33 nM -3.35% | 10000 nM -3.76%

O=C(/C=C/c1ccccc1)NCCO [brolitene]
inactive: 1 nM -0.76% | 8.33 nM -1.09% | 100 nM -0.6% | 833.33 nM -2.74% | 10000 nM 1.92%

Cc1cccc(Nc2ccccc2C(=O)O)c1C [mefenamic-acid]
inactive: 1 nM -0.88% | 8.33 nM 1.67% | 100 nM 1.5% | 833.33 nM -1.03% | 10000 nM -0.56%

COc1ccc(C(=O)C2CCN(CC(=O)N(Cc3nc4c(c(=O)[nH]3)COCC4)CC3CC3)CC2)cc1
inactive: 1 nM 1.44% | 8.33 nM -0.07% | 100 nM -1.36% | 833.33 nM 1.12% | 10000 nM -1.65%

C[C@@H](Oc1ccc(Cl)cc1)c1ccnc2ncnn12
inactive: 1 nM -0.64% | 8.33 nM 0.02% | 100 nM -0.48% | 833.33 nM -2.21% | 10000 nM -3.4%

C[C@]1(O)C[C@@H](c2nc(-c3ccc4ccc(-c5ccccc5)nc4c3)c3c(N)nccn32)C1 [linsitinib]
inactive: 1 nM 1.22% | 8.33 nM -0.2% | 100 nM -1.12% | 833.33 nM 0.58% | 10000 nM 1.2%

CCC[C@@H]1C[C@@H](C(=O)N[C@@H]([C@H]2O[C@H](SC)[C@H](OP(=O)(O)O)[C@@H](O)[C@H]2O)[C@H](C)Cl)N(C)C1 [Clindamycin phosphate]
inactive: 1 nM 2.18% | 8.33 nM -1.74% | 100 nM 2.16% | 833.33 nM 1.59% | 10000 nM 0.27%

O=C(NCC1(N2CCN(c3ccccc3)CC2)CCOCC1)c1cccnc1Sc1ccccc1
inactive: 1 nM -0.72% | 8.33 nM 1.47% | 100 nM 1% | 833.33 nM -2.18% | 10000 nM 0.86%
